Results on seven compounds are retold here after PubChem BioAssay.

Activity calls are given as the source filed them.

A short description of assay [1]: E. coli DRC41 culture turbidity changes, primary screen, E. coli filamentation inducer project, strain DRC41, OD650, 48 h (AID 1152).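 Also: E. coli MC1000 strain DRC41 lacking acrAB efflux pump and sulA.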 The settings on record: E. coli DRC41 (acrAB sulA), higher = more signal, called active from +8 up or from −8 down.
A short description of assay [2]: small-molecule binders of probe aLefty1, primary screen, biochemical, small-molecule microarray, 635/667 nm fluorescence (AID 1153).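 Also: score merges spot fluorescence with signal-to-noise ratio from the scanned slide images.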 The settings on record: higher = more signal.
Assay [3] is described as follows: PSAC antagonists in infected red cells, primary screen, cell-based, P. falciparum Indochina, OD700, 1 h (AID 1154). As to conditions: P. falciparum Indochina infected RBC osmotic lysis, higher = more signal, called active from +8 up or from −8 down.
A short description of assay [4]: PSAC antagonists in infected red cells, primary screen, cell-based, P. falciparum Indochina, OD700, 2 h (AID 1155).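 Also: lysis reports solute entry through the parasite surface anion channel PSAC; channel blockers reduce lysis of infected cells.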 As to conditions: P. falciparum Indochina infected erythrocytes, osmotic lysis OD700; higher = more signal, called active from +8 up or from −8 down.
Assay [5] in a line: osmotic lysis modulators in infected erythrocytes, primary screen, PSAC antagonist project, cell-based, P. falciparum Indochina, OD700, 3 h (AID 1156). The settings on record: higher = more signal, called active from +8 up or from −8 down.
Assay [6] in a line: PSAC antagonists in infected red cells, primary screen, cell-based, P. falciparum Indochina, OD700, 18 h (AID 1157). The settings on record: P. falciparum Indochina infected erythrocytes, osmotic lysis OD700, 18 h; higher = more signal, called active from +8 up or from −8 down.
Assay [7] is described as follows: modulators of S6 phosphorylation in cells, primary screen, cell-based, A549, cytoblot, luminescence, serum-stimulated (AID 1158).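 Also: serum-stimulated A549 lung adenocarcinoma cells; signal is phosphorylated S6 detected by cytoblot immunostaining with HRP secondary.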 The settings on record: A549 phospho-S6 cytoblot, 5 h, higher = more signal.
Assay [8] has as its target NADPH oxidase 2 (Homo sapiens) (UniProt P04839). The experiment in a line: NOX2-dependent H2O2 signal modulators, primary screen, NOX inhibitor project, cell-based, HEK293-NOX2, PMA-stimulated, Amplex Red fluorescence (AID 1159). Also: test concentration not given here. The settings on record: 45 min, higher = more signal, called active from +8 up or from −8 down.
In assay [9] the target is NADPH oxidase 4 (Homo sapiens) (UniProt Q9NPH5). In words: NOX4-dependent H2O2 signal modulators, primary screen, NOX inhibitor project, cell-based, HEK293-NOX4, tetracycline-induced, Amplex Red fluorescence (AID 1160). The settings on record: 45 min, higher = more signal, called active from +8 up or from −8 down.
Chain of NADPH oxidase 4 (Homo sapiens) (Q9NPH5 whole entry, looked up): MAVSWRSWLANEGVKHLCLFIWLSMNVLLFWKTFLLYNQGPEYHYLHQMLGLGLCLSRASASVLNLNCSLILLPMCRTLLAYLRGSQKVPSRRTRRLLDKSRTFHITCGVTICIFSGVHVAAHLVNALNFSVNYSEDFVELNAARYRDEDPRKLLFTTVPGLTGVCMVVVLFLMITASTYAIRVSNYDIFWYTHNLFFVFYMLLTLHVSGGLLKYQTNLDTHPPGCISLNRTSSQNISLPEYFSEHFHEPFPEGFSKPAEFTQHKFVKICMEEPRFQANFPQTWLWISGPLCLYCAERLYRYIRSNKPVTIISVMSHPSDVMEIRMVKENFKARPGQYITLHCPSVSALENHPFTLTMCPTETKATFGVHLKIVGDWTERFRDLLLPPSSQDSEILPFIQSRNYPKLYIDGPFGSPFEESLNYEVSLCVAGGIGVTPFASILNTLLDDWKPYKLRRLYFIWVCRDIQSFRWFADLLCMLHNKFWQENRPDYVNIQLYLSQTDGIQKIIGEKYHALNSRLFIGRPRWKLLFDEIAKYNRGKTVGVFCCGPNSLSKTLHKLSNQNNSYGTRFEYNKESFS
For assay [10], the target named is NADPH oxidase 5 (Homo sapiens) (UniProt Q96PH1). The experiment in a line: NOX5-dependent H2O2 signal modulators, primary screen, NOX inhibitor project, cell-based, HEK293-NOX5, Amplex Red fluorescence (AID 1161). The settings on record: HEK293-NOX5, ionomycin, 45 min, higher = more signal.
Chain of NADPH oxidase 5 (Homo sapiens) (Q96PH1 whole entry, looked up): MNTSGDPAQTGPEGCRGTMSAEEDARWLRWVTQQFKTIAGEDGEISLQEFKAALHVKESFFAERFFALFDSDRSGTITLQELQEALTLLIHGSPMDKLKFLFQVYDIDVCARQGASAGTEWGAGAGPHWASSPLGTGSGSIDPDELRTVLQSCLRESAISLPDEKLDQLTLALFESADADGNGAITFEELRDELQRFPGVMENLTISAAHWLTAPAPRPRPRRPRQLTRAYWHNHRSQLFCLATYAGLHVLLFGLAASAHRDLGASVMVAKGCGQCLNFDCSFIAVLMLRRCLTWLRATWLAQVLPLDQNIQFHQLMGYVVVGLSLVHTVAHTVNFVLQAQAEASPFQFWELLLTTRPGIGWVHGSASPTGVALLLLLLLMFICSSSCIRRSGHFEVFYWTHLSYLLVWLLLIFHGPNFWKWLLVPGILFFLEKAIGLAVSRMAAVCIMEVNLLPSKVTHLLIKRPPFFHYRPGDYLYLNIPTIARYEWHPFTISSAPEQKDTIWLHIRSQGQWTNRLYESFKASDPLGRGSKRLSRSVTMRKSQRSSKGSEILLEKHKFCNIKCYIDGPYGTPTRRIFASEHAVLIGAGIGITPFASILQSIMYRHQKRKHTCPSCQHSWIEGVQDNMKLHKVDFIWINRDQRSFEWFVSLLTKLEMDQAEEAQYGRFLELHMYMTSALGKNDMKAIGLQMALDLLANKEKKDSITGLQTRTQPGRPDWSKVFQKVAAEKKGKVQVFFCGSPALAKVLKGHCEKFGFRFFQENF
Assay [11] in a line: A549 cell viability effects, profiling panel, calcein-AM fluorescence, 48 h, basal (AID 1162). Also: test concentration not given here. The settings on record: higher = more signal.
Assay [12] in a line: adipocyte viability effects, profiling panel, cell-based, 3T3-L1 adipocytes, calcein-AM fluorescence, 48 h, basal (AID 1163). Also: test concentration not given here. The settings on record: 3T3-L1 adipocytes viability, higher = more signal.
A short description of assay [13]: HepG2 cell viability effects, profiling panel, calcein-AM fluorescence, 48 h, basal (AID 1164). Also: test concentration not given here. The settings on record: higher = more signal.
Assay [14] is described as follows: MM1S cell viability effects, profiling panel, calcein-AM fluorescence, 48 h, basal (AID 1165).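 Also: viability of MM1S multiple myeloma cells under basal unstimulated conditions; test concentration not given here.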 The settings on record: higher = more signal.
A short description of assay [15]: basal RPMI8226 viability, no added stimulus, profiling panel, cell-based, calcein-AM fluorescence, 48 h, PK04 Diversity Set (AID 1166).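 Also: cells grown under basal conditions without added stimulus; test concentration not given here.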 The settings on record: RPMI8226 myeloma viability, higher = more signal.
The nature of assay [16]: basal HepG2 mitochondrial membrane potential changes, profiling panel, cell-based, JC-1 fluorescence, 24 h, 100 nL compound (AID 1167). Also: test concentration not given here. As to conditions: higher = more signal.
A short description of assay [17]: basal 3T3-L1 adipocyte mitochondrial potential changes, profiling panel, cell-based, JC-1 fluorescence, 3T3-L1 adipocytes, 24 h, 100 nL compound (AID 1168). Also: test concentration not given here. The settings on record: JC-1 mitochondrial fluorescence, higher = more signal, called active from +8 up or from −8 down.
Assay [18] in a line: basal RPMI8226 mitochondrial membrane potential changes, profiling panel, cell-based, JC-1 fluorescence, 24 h, 100 nL compound (AID 1169). Also: test concentration not given here. As to conditions: RPMI8226 myeloma, JC-1 mitochondrial potential fluorescence, higher = more signal.
Assay [19] is described as follows: basal MM1S mitochondrial membrane potential changes, profiling panel, cell-based, JC-1 fluorescence, 24 h, 100 nL compound (AID 1170). Also: test concentration not given here. The settings on record: higher = more signal.
A short description of assay [20]: A549 lung cancer cell viability effects, profiling panel, resazurin fluorescence, 24 h, PK04 Diversity Set (AID 1171). Also: test concentration not given here. As to conditions: higher = more signal, called active from +8 up or from −8 down.

Chain of NADPH oxidase 2 (Homo sapiens) (P04839 whole entry, looked up): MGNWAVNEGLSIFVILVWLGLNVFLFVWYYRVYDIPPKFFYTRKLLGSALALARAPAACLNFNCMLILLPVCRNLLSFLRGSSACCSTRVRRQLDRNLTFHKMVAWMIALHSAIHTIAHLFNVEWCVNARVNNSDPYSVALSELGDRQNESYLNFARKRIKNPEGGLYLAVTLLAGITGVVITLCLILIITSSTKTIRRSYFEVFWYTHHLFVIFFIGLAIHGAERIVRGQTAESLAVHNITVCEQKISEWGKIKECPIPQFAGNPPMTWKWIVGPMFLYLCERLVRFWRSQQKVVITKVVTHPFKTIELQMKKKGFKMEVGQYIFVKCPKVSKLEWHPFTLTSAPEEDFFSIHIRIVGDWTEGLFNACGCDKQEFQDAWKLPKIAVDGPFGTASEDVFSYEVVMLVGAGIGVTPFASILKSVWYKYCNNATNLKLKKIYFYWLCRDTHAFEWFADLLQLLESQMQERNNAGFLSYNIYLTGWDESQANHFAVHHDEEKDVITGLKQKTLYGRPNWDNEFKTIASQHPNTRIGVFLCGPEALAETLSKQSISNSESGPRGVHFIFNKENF

On to `CC(C)CNC(=O)[C@@]1(C)c2ccccc2C(=O)N(C(C)C)[C@H]1c1ccc(CO)cc1`, for which the z-score in assay [1] is -0.144 (inactive); in assay [3], 1.54 (inactive); in assay [4], 0.344 (inactive); in assay [5], 0.24 (inactive); in assay [6], -0.0642 (inactive); in [7], -0.53. Further, the z-score in assay [8] was -0.93 (inactive); in assay [9], 0.227 (inactive); in assay [10], -0.85; in assay [11], -0.238; in assay [12] it was -0.511; in assay [13] it was -0.178. The z-score in assay [14] is 0.0151; in [15], -0.847; in assay [16], -0.372; in assay [17] it was -0.638 (inactive); in assay [18], 0.809; in [19], -0.481. For the same compound, in [20], the z-score was -0.0586 (inactive). In assay [2], the composite z-score was 0.045.

In the case of `COCCOC(=O)N1C(=O)[C@@]2(c3cc(C#CCC(C(=O)OC)C(=O)OC)ccc31)[C@H](c1ccc(OCCO)cc1)N1[C@H](c3ccccc3)[C@H](c3ccccc3)OC(=O)[C@H]1[C@@H]2C(=O)NC[C@H](O)c1ccccc1`, the z-score in assay [1] was 0.588 (inactive); in assay [3], 3.79 (inactive); in assay [4] it was 1.54 (inactive); in [5] it was 1.69 (inactive); in assay [6] it was 1.17 (inactive); in [7], 0.22. Moreover, the z-score in assay [8] was 1.53 (inactive); in assay [9], 1.26 (inactive); in assay [10] it was 1.17; in assay [11], 0.185; in assay [12] it was 0.102; in [13], 1.56. Moreover, the z-score in assay [14] was 0.446; in [15], -2.01; in assay [16] it was 0.177; in [17], 1.39 (inactive); in [18] it was -0.749; in assay [19] it was -1.61. The z-score in [20] was 0.0076 (inactive). The same compound had a composite z-score in assay [2] of -0.0533.

As for `Cc1ccc(C(C)CC(O)C2C=CC3C(=O)NC(=O)C3N2Nc2ccccn2)o1` (stereo not given), the z-score in assay [1] is 0.488 (inactive); in [3] it was 0.494 (inactive); in [4] it was 0.481 (inactive); in [5] it was -0.284 (inactive); in assay [6], 0.606 (inactive); in assay [7] it was -0.439. The z-score in [8] is 0.36 (inactive); in [9] it was -2.17 (inactive); in assay [10] it was -1.52; in assay [11], 0.378; in assay [12] it was -0.671; in [13], 1.37. In addition, the z-score in assay [14] is -0.333; in assay [15], 0.635; in assay [16], 0.117; in assay [17] it was -0.0169 (inactive); in assay [18] it was -0.263; in assay [19] it was -0.408. Also, the z-score in [20] was -0.793 (inactive). In assay [2], the composite z-score is -0.154.

For the compound `CC(=O)n1cc(C(O)C2C=CC3C(=O)N(c4ccccc4)C(=O)C3N2Nc2ccc(C#N)cc2)c2ccccc21` (stereo not given), the z-score in assay [1] is -0.947 (inactive); in [3], 21.5 (active); in [4], 6.32 (inactive); in assay [5], 0.566 (inactive); in assay [6], 1.37 (inactive); in assay [7], -0.784. The z-score in assay [8] is -1.15 (inactive); in assay [9], -4.31 (inactive); in assay [10], -3.01; in assay [11], 1.38; in assay [12] it was -0.876; in assay [13] it was 0.52. Besides, the z-score in assay [14] is 0.245; in assay [15], -0.434; in [16] it was -1.04; in assay [17], -0.855 (inactive); in assay [18], 0.423; in [19] it was -0.488. Besides, in assay [20], the z-score is 1.52 (inactive). Moreover, in assay [2], the composite z-score was found to be 0.201.

Regarding `COc1ccc([Si](C)(C)[C@@H]2[C@@H](CCO)O[C@]3(C(=O)N(Cc4cccc(N5CCCCC5=O)c4)c4ccccc43)[C@H]2C)cc1`, the z-score is -0.402 (inactive) in assay [1]; 5.77 (inactive) in assay [3]; 2.69 (inactive) in assay [4]; 0.703 (inactive) in [5]; 2 (inactive) in assay [6]; -0.549 in assay [7]. The z-score in [8] is -2.79 (inactive); in assay [9], -0.322 (inactive); in [10], 1.54; in assay [11], -0.86; in assay [12], 0.161; in [13], -1.7. Further, the z-score in assay [14] is -2.75; in assay [15] it was -1.65; in assay [16] it was -1.94; in assay [17] it was 0.128 (inactive); in assay [18] it was -1.02; in [19], -1.43. In assay [20], the z-score is -0.55 (inactive). For the same compound, the composite z-score in assay [2] turned out to be 0.236.

`O=C1O[C@H](c2ccccc2)[C@H](c2ccccc2)N2[C@H]1[C@@H](C(=O)NC[C@H](O)c1ccccc1)[C@]1(C(=O)Nc3ccc(C#CC4=CCCCC4)cc31)[C@H]2c1ccc(O)cc1`: the z-score in assay [1] was 1.8 (inactive); in assay [3], 1.35 (inactive); in assay [4], 0.393 (inactive); in assay [5], -0.693 (inactive); in assay [6], -0.521 (inactive); in assay [7], 1.98. For the same compound, the z-score is 2.08 (inactive) in assay [8]; 0.754 (inactive) in assay [9]; -0.0561 in [10]; -1.06 in assay [11]; 1.72 in assay [12]; -1.25 in assay [13]. Moreover, the z-score in [14] was -3.18; in assay [15] it was -3.47; in assay [16] it was -2.78; in assay [17], -0.683 (inactive); in [18], -0.87; in assay [19] it was -0.544. Moreover, the z-score in assay [20] was 0.237 (inactive). Besides, the composite z-score in [2] is -0.0418.

`O[C@@H](Cc1ccccc1)[C@@H](/C=C/c1ccccc1)NCc1ccccc1Br`: the z-score in assay [1] is 0.955 (inactive); in [3] it was 1.18 (inactive); in assay [4], 0.411 (inactive); in assay [5], 1.35 (inactive); in assay [6], 0.205 (inactive); in assay [7] it was 0.747. Further, the z-score in assay [8] is -0.175 (inactive); in [9] it was 0.272 (inactive); in [10] it was -0.921; in assay [11] it was 0.0965; in assay [12] it was -0.766; in assay [13], -0.0276. In addition, the z-score was -1.3 in [14]; -0.771 in assay [15]; 0.313 in assay [16]; 0.19 (inactive) in assay [17]; -0.228 in assay [18]; -1.8 in assay [19]. Also, in [20], the z-score was -0.396 (inactive). The same compound yielded a composite z-score in assay [2] of 0.0927.
